In the supplement of paper PMC12024529:

What follows are compounds tested on HEK293 WT BDD-FVIII-Gluc (assay: secreted FVIII-Gluc luciferase Z-score vs DMSO control; higher = more FVIII-Gluc secretion). Conditions: 5 µM.
Description: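 Natural plant-compound library (480 compounds, ST catalogue IDs) screened on HEK293 cells stably expressing WT BDD-FVIII-Gaussia luciferase fusion at 5 µM. Secreted Gluc activity in the medium is given as a Z-score relative to DMSO controls.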

Row | SMILES | secreted FVIII-Gluc luciferase Z-score
1 | CN1C[C@H](C(=O)N[C@]2(C)O[C@@]3(O)[C@@H]4CCCN4C(=O)[C@H](Cc4ccccc4)N3C2=O)C[C@@H]2c3cccc4[nH]cc(c34)C[C@H]21 | 0.0715
2 | COc1ccc2c(c1OC)C(=O)O[C@@H]2[C@H]1c2cc3c(cc2CCN1C)OCO3 | 1.04
3 | C[C@H]1CCC/C=C/C2C[C@H](O)C[C@H]2[C@H](O)/C=C/C(=O)O1 (stereo not given in full) | -4.99
4 | C[C@@H]1O[C@@H](O[C@H]2C[C@@H](O)[C@]3(CO)[C@H]4[C@H](O)C[C@]5(C)[C@@H](C6=CC(=O)OC6)CC[C@]5(O)[C@@H]4CC[C@]3(O)C2)[C@H](O)[C@H](O)[C@H]1O | -3.87
5 | COc1ccc2c(c1O)-c1c(OC)c(OC)cc3c1C(C2)N(C)CC3 (stereo not given) | 0.615
6 | CN(C)[C@@H]1C(=O)C(C(N)=O)=C(O)[C@@]2(O)C(=O)C3=C(O)c4c(O)cccc4[C@@](C)(O)[C@H]3C[C@@H]12 | 0.496
7 | COc1cc2c(cc1OC)-c1c(O)c(OC)cc3c1[C@H](C2)N(C)CC3 | 0.65
8 | CCC1(O)C(=O)OCc2c1cc1n(c2=O)Cc2cc3ccccc3nc2-1 (stereo not given) | -3.23
9 | C=C[C@H]1CN2CCC1C[C@@H]2C(O)c1ccnc2ccccc12 (stereo not given in full) | 0.484
10 | Cc1ccc2[nH]c(CCN)cc2c1 | 1.37
11 | CC1=C2C3OC(=O)C(C)C3CC[C@@]2(C)C=CC1=O (stereo not given in full) | 0.0932
12 | COc1ccc2c(c1OC)CN1CCc3cc4c(cc3C1C2)OCO4 (stereo not given) | 0.658
13 | COc1cc2c(cc1OC)C13CCN4CC5=CCOC6CC(=O)N2C1C6C5CC43 (stereo not given) | 0.159
14 | NCCc1c[nH]c2ccc(O)cc12 | 0.752
15 | O=c1ccc2cc(OC3OC(CO)C(O)C(O)C3O)c(O)cc2o1 (stereo not given) | 0.455
16 | C[C@]12CC[C@H](O)C[C@H]1CC[C@@H]1[C@@H]2C[C@@H](O)[C@]2(C)[C@@H](C3=CC(=O)OC3)CC[C@]12O | -7.45
17 | O=c1cccc2n1CC1CC2CN2CCCC[C@H]12 (stereo not given in full) | 0.225
18 | CC1CC[C@@]2(OC1)O[C@H]1[C@@H](O)[C@H]3[C@@H]4CC[C@H]5C[C@@H](O[C@@H]6O[C@H](CO)[C@H](O[C@@H]7O[C@H](CO)[C@@H](O)[C@H](O[C@@H]8OC[C@@H](O)[C@H](O)[C@H]8O)[C@H]7O[C@@H]7O[C@H](CO)[C@@H](O)[C@H](O[C@@H]8O[C@H](CO)[C@@H](O)[C@H](O)[C@H]8O)[C@H]7O)[C@H](O)[C@H]6O)[C@H](O)C[C@]5(C)[C@H]4CC[C@]3(C)[C@H]1[C@@H]2C (stereo not given in full) | 0.427
19 | CCC1CN2CCC1CC2C(O)c1ccnc2ccccc12 (stereo not given) | 0.33
20 | COc1cc2c(cc1OC)-c1c(OC)c(OC)c(CO)c3c1C(C2)N(C)CC3 (stereo not given) | -0.0378

Row | SMILES | secreted FVIII-Gluc luciferase Z-score
21 | COc1ccc2c(c1O)-c1c(OC)c(OC)cc3c1[C@H](C2)N(C)CC3 | 0.32
22 | CCCCc1ccc(C(=O)O)nc1 | 0.032
23 | C=C[C@H]1CN2CCC1C[C@@H]2[C@@H](O)c1ccnc2ccccc12 (stereo not given in full) | -0.283
24 | CC1CC[C@@]2(NC1)O[C@H]1C[C@H]3[C@@H]4CC=C5C[C@@H](O)CC[C@]5(C)[C@H]4CC[C@]3(C)[C@H]1[C@@H]2C (stereo not given in full) | -1.02
25 | CCC1CN2CCc3cc(OC)c(OC)cc3[C@@H]2C[C@@H]1C[C@H]1NCCc2cc(OC)c(OC)cc21 (stereo not given in full) | -3.94
26 | COc1cc2c(cc1O)CCNC2C (stereo not given) | 0.0191
27 | COc1ccc2c(c1OC)C(=O)O[C@H]2[C@@H]1c2cc3c(cc2CCN1C)OCO3 | 0.0229
28 | Cc1cc2c(C(C)C)c(O)c(O)c(C=O)c2c(O)c1-c1c(C)cc2c(C(C)C)c(O)c(O)c(C=O)c2c1O | 1.13
29 | CC[C@H]1C2C[C@H]3[C@@H]4N(C)c5ccccc5[C@]45C[C@@H](C2[C@H]5O)N3[C@@H]1O (stereo not given in full) | 0.504
30 | CN1C[C@H](CNC(=O)OCc2ccccc2)C[C@@H]2c3cccc4c3c(cn4C)C[C@H]21 | -0.629
31 | CC(C)C[C@H]1C(=O)N2CCC[C@H]2[C@]2(O)O[C@](NC(=O)[C@@H]3C=C4c5cccc6[nH]cc(c56)C[C@H]4N(C)C3)(C(C)C)C(=O)N12 | 0.241
32 | CNC(=O)Oc1ccc2c(c1)C1(C)CCN(C)C1N2C (stereo not given) | 0.602
33 | COC(C)C(O)(C(=O)OC1=CCN2CC[C@H](O)[C@@H]12)C(C)C (stereo not given in full) | -0.914
34 | COc1ccc(CC2NCC(O)C2OC(C)=O)cc1 (stereo not given) | -4.62
35 | COc1cc2c(cc1O)CC1c3c(cc(O)c(OC)c3-2)CCN1C (stereo not given) | -0.91
36 | CC(C)(O)[C@@H]1[C@H]2OC(=O)[C@@H]1[C@]1(O)C[C@H]3O[C@]34C(=O)O[C@H]2[C@]14C | -0.634
37 | CN(C)[C@@H]1C(=O)C(C(N)=O)=C(O)[C@@]2(O)C(=O)C3=C(O)c4c(O)cccc4[C@@](C)(O)[C@H]3[C@H](O)[C@@H]12 | 0.919
38 | C[C@@H]1OC(=O)[C@H]2C[C@H]3CCCC[C@@H]3[C@@H](/C=C/[C@@H]3CCC[C@@H](C)N3C)[C@@H]12 | -0.126
39 | C=C1C/C(=C/C)C(=O)O[C@@H]2CCN3CC=C(COC(=O)[C@]1(C)O)[C@H]23 | 0.649
40 | CCC1CN2CCC1CC2C(O)c1ccnc2ccc(OC)cc12 (stereo not given) | -0.168
